Results published in PubChem BioAssay AID1053 (University of Pittsburgh Molecular Library Screening Center, 2008).
Values joined by “and” are separate entries in the source; they are usually repeats but may differ in a detail not shown here. Equal values may be shown once. Active and inactive are the calls of the source. How the calls were made is not given here.

Each compound was assayed against Serine/threonine-protein kinase PLK1 (Homo sapiens) (UniProt P53350) (assay: Plk1 polo box domain binding inhibitors, SAR follow-up, biochemical, fluorescence polarization, purchased analogs (AID 1053)). Settings: Plk1 PBD fluorescence polarization peptide binding; at 20 µM; stronger effect = higher value.
Chain of Serine/threonine-protein kinase PLK1 (Homo sapiens) (P53350 whole entry, looked up, the tested form may be a part): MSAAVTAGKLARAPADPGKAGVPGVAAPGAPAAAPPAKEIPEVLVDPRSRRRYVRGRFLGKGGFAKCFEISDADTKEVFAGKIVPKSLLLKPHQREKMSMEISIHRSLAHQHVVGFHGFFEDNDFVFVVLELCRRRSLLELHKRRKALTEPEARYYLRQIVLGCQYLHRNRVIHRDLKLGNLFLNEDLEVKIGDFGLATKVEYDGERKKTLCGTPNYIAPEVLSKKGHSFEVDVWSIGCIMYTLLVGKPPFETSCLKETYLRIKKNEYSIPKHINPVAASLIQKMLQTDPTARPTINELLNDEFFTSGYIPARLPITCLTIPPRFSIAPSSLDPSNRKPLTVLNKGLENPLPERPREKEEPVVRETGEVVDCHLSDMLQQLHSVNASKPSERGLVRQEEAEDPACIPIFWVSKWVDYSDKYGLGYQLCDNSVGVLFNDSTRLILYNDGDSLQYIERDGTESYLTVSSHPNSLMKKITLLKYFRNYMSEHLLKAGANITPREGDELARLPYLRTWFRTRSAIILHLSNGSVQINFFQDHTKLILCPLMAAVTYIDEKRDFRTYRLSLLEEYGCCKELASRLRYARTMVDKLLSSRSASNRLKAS

inhibition, inactive:
CCOC(=O)c1ccc(N=Cc2c(O)n(CC)c(=O)[nH]c2=O)cc1 -76.6%
Cc1ccc(C(=O)CN2C=CC(=C(O)NCc3ccccc3)C=C2)cc1 -52.1%
Cn1c(=O)c2nc(-c3ccccc3)c(-c3ccccc3)nc2n(C)c1=O -30.5%
CCCOC(=O)c1ccc(NC(=O)c2ccc(C)c(I)c2)cc1 -23.6%
CC(=O)N(CN1C(=O)c2ccccc2C1=O)c1cc(Br)ccc1C -56.1%
COc1ccccc1N(CN1C(=O)c2ccc([N+](=O)[O-])cc2C1=O)C(C)=O -55.2%
CCOC(=O)c1ccc(NC(=O)c2cc3ccccc3c(=O)o2)cc1 -35.6%
O=C(COC(=O)c1ccc(NC(=O)c2ccc(Cl)cc2)cc1)c1ccccc1 41.3%
CCOC(=O)c1ccc(NC(=O)C2CCCCC2C(=O)O)cc1 (configuration not stated) -39.1%
Cc1ccc(-c2nnc3[nH]c(=O)n(C)c(=O)c3n2)cc1 -28.5% and -24.3%
CCOC(=O)c1ccc(N=Cc2c(O)n(-c3cccc(C)c3)c(=O)[nH]c2=O)cc1 -57.1%
CCN(CC)CCOC(=O)c1ccc(NC(=O)c2cc(OC)c(OC)cc2OC)cc1 -46.3%
CC(=O)N(/C=C1\Sc2ccccc2C1=O)c1cccc(C)c1 -111%
Cn1c(=O)[nH]c2nnc(-c3ccccc3)nc2c1=O -31%
CCOC(=O)c1ccc(NC(=O)C2C3C=CC(C3)C2C(=O)O)cc1 (configuration not stated) -31.4%
CC(=O)N(CN1C(=O)c2cccc([N+](=O)[O-])c2C1=O)c1ccc2c(c1)oc1ccccc12 -35.9%
CC(=O)N(CN1C(=O)c2ccccc2C1=O)c1ccc(C)c(Cl)c1 -39.1%
CCCCCCC(=O)N(CN1C(=O)c2ccccc2C1=O)c1ccc(OCc2ccccc2)cc1 -7.37%
CCn1nc(-c2ccccc2C)nc2c(=O)n(C)c(=O)nc1-2 2.2% and 21.7%
CC(=O)N(CN1C(=O)c2ccccc2C1=O)c1cccc(F)c1 -51.8%
CC(=O)N(CN1C(=O)c2ccccc2C1=O)c1ccc(Oc2ccccc2)cc1 -50%
Cn1nc(-c2ccc(C(F)(F)F)cc2)nc2c(=O)n(C)c(=O)nc1-2 13.6% and 30.2%
CC(=O)N(/N=C1\Sc2ccccc2C1=O)c1cc(C)ccc1C 33%
COc1cc(C=C2C(=O)NC(=O)NC2=O)ccc1OCc1c(C)no[n+]1[O-] -67.5%
Cn1c(=O)[nH]c2nnc(-c3ccc(F)cc3)nc2c1=O -42.3%
CC(=O)N(/N=C1\Sc2ccccc2C1=O)c1ccccc1C 17.5%
COc1ccccc1N(CN1C(=O)c2ccccc2C1=O)C(C)=O -46.9%
CCCCOC(=O)c1ccc(NC(=O)c2cc(OCC)c(OCC)c(OCC)c2)cc1 -30.5%
CCOC(=O)c1ccc(NC(=O)C2C3C=CC(C3)C2(C)C(=O)O)cc1 (configuration not stated) -56.5%
CC(=O)N(/N=C1\Sc2ccccc2C1=O)c1ccccc1 24.7%
CCOC(=O)c1ccc(NC(=O)C2Oc3ccccc3OC2C)cc1 (configuration not stated) -28.8%
CCOC(=O)c1ccc(NC(=O)c2cc3ccccc3oc2=O)cc1 -10.3%
CCOc1cc(-c2nnc3[nH]c(=O)n(C)c(=O)c3n2)ccc1OC(C)C 15.8%
COc1cc(C=C2C(=O)NC(=O)NC2=O)ccc1OCc1ccc(Cl)cc1Cl -58.1%
CCOC(=O)c1ccc(NC(=O)C23CC4CC(CC(C4)C2)C3)cc1 -35.4%
CCOC(=O)c1ccc(N=Cc2c(O)n(Cc3ccccc3Cl)c(=O)[nH]c2=O)cc1 -73.2%
Cn1nc(-c2ccc([N+](=O)[O-])cc2)nc2c(=O)n(C)c(=O)nc1-2 31.6%
